The target in test [1] is Cellular tumor antigen p53 (Homo sapiens) (UniProt P04637). The experiment in a line: Primary qHTS for small molecule compounds that upregulate eGFP-tagged delta133p53alpha (in N-terminal) cells. (AID 2060322). Further: nearly all actives have a fitted effect of over 75% in size. Further: potency means the concentration at half of the fitted maximal effect.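 On activation: 0% = DMSO vehicle and 100% = reference activator.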 The conditions noted are these: NCI-H358 eGFP-delta133p53alpha fluorescence, 24 h; activation: active compounds read high. A digest of the protocol: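 NCI-H358 cells pre-induced 24 h with 10 ng/ml doxycycline to express N-terminal eGFP-delta133p53alpha, then dosed 24 h at 37C without doxycycline; fixed, Hoechst-stained, GFP intensity by laser scanning cytometry, normalized to DMSO (0%) and 57.5 uM 5-azacytidine (100%).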
Chain of Cellular tumor antigen p53 (Homo sapiens) (P04637 whole entry, looked up): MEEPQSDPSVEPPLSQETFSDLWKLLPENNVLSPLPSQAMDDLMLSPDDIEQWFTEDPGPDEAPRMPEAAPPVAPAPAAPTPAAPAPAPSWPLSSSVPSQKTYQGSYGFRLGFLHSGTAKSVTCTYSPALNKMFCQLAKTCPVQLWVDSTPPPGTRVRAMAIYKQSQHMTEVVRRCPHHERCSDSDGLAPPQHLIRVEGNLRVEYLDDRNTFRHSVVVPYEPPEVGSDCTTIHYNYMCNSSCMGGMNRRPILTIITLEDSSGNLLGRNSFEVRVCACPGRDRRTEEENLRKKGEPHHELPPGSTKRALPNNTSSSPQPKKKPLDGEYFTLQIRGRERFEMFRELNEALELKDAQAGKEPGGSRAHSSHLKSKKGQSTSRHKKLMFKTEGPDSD
For orientation: In qHTS, concentration-response curves come from the screen itself.

Test [2] addresses Aldehyde dehydrogenase, mitochondrial (Homo sapiens) (UniProt P05091). Briefly: qHTS for Inhibitors of the Aldehyde Dehydrogenase Family (ALDH2) Primary screen (AID 2061308).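 Further: plate controls were vehicle for no effect and reference inhibitor for full effect; nearly all actives have a fitted effect of over 55% in size.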 The conditions noted are these: ALDH2 enzyme inhibition qHTS, 1536-well; series mostly up to 56 µM.
Test [3] deals with Retinaldehyde dehydrogenase 3 (Homo sapiens) (UniProt P47895). The experiment in a line: qHTS for Inhibitors of the Aldehyde Dehydrogenase Family (ALDH1A3) Primary screen (AID 2061315).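 Further: plate controls were DMSO vehicle for no effect and reference inhibitor for full effect.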 The conditions noted are these: ALDH inhibition qHTS; series mostly up to 56 µM.
A short description of test [4]: BET inhibitor-based combinations targeting novel dependencies in MECOM-rearranged (r) AML: SET-2 cell line (AID 2202231). Further: nearly all actives have a fitted effect of over 35% in size. Further: potency means the concentration at half of the fitted maximal effect.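 On viability: plate controls were DMSO treated cells for no effect and wells without cells for full effect.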 The settings on record: SET-2 AML cells viability, CellTiter-Glo luminescence, 48 h; viability: active compounds read low, concentration not given here. The procedure, abridged: (§1)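 Viability of cells (500 per well) is scored by luminescent CellTiter-Glo at 48 hr post-dosing. Eleven-point titrations are normalized to DMSO and empty controls and reduced to AUC values.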
Background: ATP-based viability assays read luminescence as a measure of living cells.

Test [5] can be described thus: BET inhibitor-based combinations targeting novel dependencies in MECOM-rearranged (r) AML: MV-4-11 cell line (AID 2202233). Further: nearly all actives have a fitted effect of over 45% in size. Further: potency means the concentration at half of the fitted maximal effect. The conditions noted are these: MV-4-11 AML viability, CellTiter-Glo luminescence, 48 h; series mostly up to 46 µM. The procedure, abridged:
(§2)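 Using pin-tool transfer, drugs were added in 11 doses to cells (500/well), incubated 48 hr, and assessed with CellTiter-Glo. Z-AUC is a mean-centring transformation applied separately to each screened line.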

Test [6] is described as follows: BET inhibitor-based combinations targeting novel dependencies in MECOM-rearranged (r) AML: HNT-34 cell line (AID 2202234). Further: nearly all actives have a fitted effect of over 35% in size. Further: potency means the concentration at half of the fitted maximal effect. The conditions noted are these: HNT-34 AML viability, CellTiter-Glo luminescence, 48 h; series mostly up to 46 µM. The procedure, abridged: as §2
The nature of test [7]: BET inhibitor-based combinations targeting novel dependencies in MECOM-rearranged (r) AML: UCSD-AML1 cell line (AID 2202235). Further: nearly all actives have a fitted effect of over 40% in size. Further: potency means the concentration at half of the fitted maximal effect. The conditions noted are these: UCSD-AML1 AML cells viability, CellTiter-Glo, 48 h; series mostly up to 46 µM. The procedure, abridged:
as §2

Test [8] is described as follows: BET inhibitor-based combinations targeting novel dependencies in MECOM-rearranged (r) AML: AML-191 cell line (AID 2202236; further: nearly all actives have a fitted effect of over 35% in size; further: potency means the concentration at half of the fitted maximal effect). The settings on record: AML-191 viability, CellTiter-Glo luminescence, 48 h; series mostly up to 46 µM. The procedure, abridged:
as §1

Test [9] in a line: BET inhibitor-based combinations targeting novel dependencies in MECOM-rearranged (r) AML: AML-194 cell line (AID 2202237; further: nearly all actives have a fitted effect of over 40% in size; further: potency means the concentration at half of the fitted maximal effect). The settings on record: AML-194 (MECOM-r AML) viability, CellTiter-Glo, 48 h; series mostly up to 46 µM. A digest of the protocol:
as §1

Test [10] in a line: BET inhibitor-based combinations targeting novel dependencies in MECOM-rearranged (r) AML: OCI-AML3 cell line (AID 2202232). Further: nearly all actives have a fitted effect of over 35% in size. Further: potency means the concentration at half of the fitted maximal effect. The conditions noted are these: CellTiter-Glo luminescence, 48 h; Potency: OCI-AML3 viability; series mostly up to 46 µM. A digest of the protocol:
as §1

For orientation: viability means a read-out of living cells in per cent, often relative to untreated cells.

Molecules are shown by their SMILES. Values joined by “and” are separate entries in the source; they are usually repeats but may differ in a detail not shown here. Identical values can stand only once. Inconclusive results are not listed. A number with no mark means an inactive call. Active and inactive are the calls of the source. The call rests on the fitted dose curve; in most records, active means well fitted curve in the direction sought with a large enough effect; inconclusive means small, poorly fitted or top-dose-only effect, or another doubt; inactive means no such curve, though single readings can be large; an effect the other way counts as inactive or inconclusive.

Turning to `COc1ccc(F)c(F)c1C(=O)c1cnc(NC2CCN(S(C)(=O)=O)CC2)nc1N`, the Potency in test [1] is 2.73 µM (active) and 2.69 µM (active); in [4], 2.09 µM (active); in test [5], 1.32 µM (active); in [6], 2.35 µM (active); in [7] it was 1.66 µM (active); in [8], 2.09 µM (active). In addition, the Potency in test [9] was 2.09 µM (active). Further, the Potency result in test [2] and in test [3] was “inactive” in each case.

With `C=C1C(=O)[C@@]23C(CC[C@@H]1[C@H]2O)[C@@]12CO[C@]3(O)[C@@H](O)[C@@H]1C(C)(C)CC[C@@H]2O` (some centres undefined), the Potency in [1] was 27.3 µM (active); in test [4], 9.34 µM (active); in test [5], 2.63 µM (active); in [6] it was 2.35 µM (active); in [7], 5.9 µM (active); in [8], 8.33 µM (active). Besides, the Potency in [9] was 11.8 µM (active). Besides, the Potency entry in test [2] and in test [3] was “inactive” throughout.

For the compound `COc1cc(CNC(=O)CCCC/C=C/C(C)C)ccc1O`, the activation in test [1] was -7.14%. In addition, the Potency result in test [2], in [3] and in test [10] was “inactive” in each case. The figures for the Potency in [4] and in test [9] were 14.8 µM (active) and 10.5 µM (active), respectively.

For the compound `CC(C)C[C@H](CO)Nc1nc(S[C@@H](C)c2ccccc2)nc2nc(N)sc12`, the activation in test [1] is 5.67%. For the same compound, the Potency entry in test [2], in test [3] and in test [7] was “inactive” throughout. Besides, the Potency in test [4] was 23.5 µM (active); in test [10], 26.3 µM (active).

Take `CC(=O)Nc1ccc(C(=O)Nc2ccccc2N)cc1`: the activation in test [1] is 3% and -4.47%. Moreover, the Potency result in [2] and in [3] was “inactive” each time. Also, the Potency is 7.42 µM (active) in test [4], 16.6 µM (active) in [10], 11.8 µM (active) in [6] and 18.6 µM (active) in test [9].

For the compound `CC(C)S(=O)(=O)c1ccc2nccc(Nc3ccc4scnc4c3)c2c1`, the activation in test [1] was -14.3%. Also, the Potency result in test [2], in test [3], in test [10], in [8] and in [9] was “inactive” throughout. Also, in [4], the viability was 95.8%. Besides, the Potency in test [6] was 10.5 µM (active).

Take `CCOc1cc2ncc(C#N)c(Nc3ccc(OCc4ccccn4)c(Cl)c3)c2cc1NC(=O)/C=C/CN(C)C`: the Potency in test [1] is 9.28 µM (active); in [4], 4.68 µM (active); in [10], 5.9 µM (active); in [6] it was 1.32 µM (active); in test [8], 5.25 µM (active); in test [9] it was 5.25 µM (active). Also, the Potency result in test [2] and in test [3] was “inactive” in each case.

In the case of `O=C(c1cncc(Br)c1)N1CCC(N2CCCC2)CC1`, in test [1], the activation was -12.4% and 0.333%. Besides, the Potency entry in test [2], in [3], in test [10], in test [7], in test [8] and in test [9] was “inactive” each time. The viability in test [4] was 113%.

With `CN1CCN(C2CCN(C(=O)Nc3cc(Oc4ccc(NC(=O)C5(C(=O)Nc6ccc(F)cc6)CC5)c(F)c4)ccn3)CC2)CC1`, the Potency in test [1] was 26.9 µM (active); in [4] it was 20.9 µM (active); in [10], 23.5 µM (active); in [6], 3.72 µM (active); in [9], 11.8 µM (active). The Potency result in [2] and in test [3] was “inactive” throughout.

For `Cc1cnc(-c2cnc(NCCNc3ccc(C#N)cn3)nc2-c2ccc(Cl)cc2Cl)[nH]1`, in test [1], the activation is 9%. Besides, the Potency result in [2], in test [3], in [10], in [7] and in test [9] was “inactive” throughout. Further, in test [4], the Potency was 14.8 µM (active).

Consider `c1ccc(-c2oc3ncnc(NC[C@@H]4CCCO4)c3c2-c2ccccc2)cc1`, for which the activation in test [1] was 5.12% and -14.3%. Besides, the Potency entry in test [2], in [3], in [5], in test [6], in test [7] and in test [8] was “inactive” throughout. For the same compound, in [9], the Potency result is “inactive”. Moreover, the viability in test [4] was 86.5%.

Turning to `COc1cc2c(cc1OC)CN(CCc1ccc(NC(=O)c3cc(OC)c(OC)cc3NC(=O)c3cnc4ccccc4c3)cc1)CC2`, the activation in test [1] was 1.67%. The Potency entry in [2], in [3], in [5], in [6], in test [7] and in test [8] was “inactive” each time. For the same compound, the Potency result in test [9] is “inactive”. The viability in [4] was 119%.

Take `c1cc(N[C@@H]2CCNC2)nc(-c2cnc3ccc(-c4cn[nH]c4)cn23)c1`: the Potency in test [1] was 34.3 µM (active); in test [10], 8.33 µM (active); in test [6] it was 4.17 µM (active); in test [8], 16.6 µM (active); in test [9], 18.6 µM (active). Besides, the Potency result in test [2] and in [3] was “inactive” each time. Besides, the viability in test [4] is 88.2%.

For the compound `CN1C(=O)C(Cc2c[nH]c3ccccc23)NC1=S` (centres undefined), the activation in [1] was 23.7%. Also, the Potency result in [2], in [3], in test [10], in test [6], in test [8] and in test [9] was “inactive” each time. Also, the viability in test [4] was 99.6%.

As to `CC1(C)CNc2cc(NC(=O)c3cccnc3NCc3ccncc3)ccc21`, the activation in test [1] was -11.7% and 7.64%. The Potency result in test [2], in test [3], in test [10] and in test [9] was “inactive” in each case. In test [4], the viability was 63%.

`C[C@@H]1COCCN1c1cc(=O)n2c(n1)N(Cc1cncc(Cl)c1)[C@H](C(F)(F)F)CC2`: the activation in test [1] was -34.6%. Further, the Potency entry in test [2], in test [3], in test [10], in test [6] and in test [9] was “inactive” in each case. For the same compound, in [4], the viability was 106%.

`CCCn1c(=O)c2[nH]c(-c3cnn(Cc4cccc(C(F)(F)F)c4)c3)nc2n(CC)c1=O`: in test [1], the activation was 0.955%. The Potency entry in test [2], in test [3], in test [5], in test [6], in test [7] and in test [8] was “inactive” throughout. Moreover, in test [4], the viability was 114%.

For `NC(=O)c1ccc(N(C(N)=O)c2c(F)cccc2F)nc1-c1ccc(F)cc1F`, the activation in test [1] is 24.3% and 1.79%. The Potency entry in [2], in [3], in [5], in [6], in test [7] and in test [8] was “inactive” throughout. Moreover, the Potency entry in [9] is “inactive”. In addition, in test [4], the viability is 106%.

Values taken from PubChem BioAssay (NCATS).
